Test results as given in PubChem BioAssay (NCATS).
Results filed as inconclusive are left out. A call without a number means that no potency is given here. Values without a mark were called inactive. Active and inactive are the calls of the source. Calls follow the shape of the dose curve; as a rule, active = well fitted cell-killing curve with a large enough effect; inconclusive = small, poorly fitted or top-dose-only effect, or effect the other way; inactive = flat fitted curve, though single readings scatter.

tested on: JEG-3; test: Primary qHTS to identify gynecologic anti-cancer compounds using libraries of approved drugs and bioactive compounds (AID 1345084); conditions: Gynecologic cancer cell panel viability, ATPlite luminescence, 48 h; series mostly up to 57.5 µM; also: nearly all actives have a fitted effect of over 55% in size
Procedure, shortened: (§1)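 Cells, 1,000 per well, plated 16 h, then exposed 48 h at 37 C to compounds. Viability by ATPlite luminescence after 15 min at room temperature.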
Potency is read from the fitted curve at half-maximal effect.

Row | Structure (SMILES) | Potency
1 | CN(C)C(=O)COC(=O)Cc1ccc(OC(=O)c2ccc(N=C(N)N)cc2)cc1 | inactive
2 | COC(=O)C1=C(C)NC(C)=C(C(=O)OC(C)C)C1c1cccc2nonc12 (stereo not drawn) | inactive
3 | Cn1c(NCCN(CCO)CCCc2ccc([N+](=O)[O-])cc2)cc(=O)n(C)c1=O | inactive
4 | N=C(N)c1ccc2cc(OC(=O)c3ccc(N=C(N)N)cc3)ccc2c1 | inactive
5 | CC(S)C(=O)NCC(=O)O (stereo not drawn) | inactive

tested on: OV90; test: as above; conditions: Gynecologic cancer cell panel viability, ATPlite luminescence, 48 h; series mostly up to 57.5 µM
Procedure, shortened: as §1

Row | Structure (SMILES) | Potency | activity change, negative = cytotoxicity
6 | CCC[C@@H]1C[C@@H](C(=O)N[C@@H]([C@H]2O[C@H](SC)[C@H](O)[C@@H](O)[C@H]2O)[C@@H](C)O)N(C)C1 | inactive | 
7 | COc1ccc(C2(C#N)CCC(C(=O)O)CC2)cc1OC1CCCC1 (stereo not drawn) | inactive | 
8 | CC(=O)Nc1ccc(O)cc1 | inactive | 
9 | Nc1ccc(S(N)(=O)=O)cc1 | inactive | 
10 | O=C(c1ccccc1)c1ccc2n1CCC2C(=O)O (stereo not drawn) | inactive | 
11 | CCN(CC)C(=S)SSC(=S)N(CC)CC | 4.47 µM (active) | 
12 | CCN(CCO)CCCC(C)Nc1ccnc2cc(Cl)ccc12 (stereo not drawn) |  | -3.69% [at 6.55 µM]
13 | Clc1ccc(C(Cn2ccnc2)OCc2ccc(Sc3ccccc3)cc2)c(Cl)c1 (stereo not drawn) | inactive | 
14 | COCCCN1CCC(NC(=O)c2cc(Cl)c(N)c3c2OCC3)CC1 | inactive | 
15 | O=C(O)CCNC(=O)c1ccc(N=Nc2ccc(O)c(C(=O)O)c2)cc1 | inactive | 
16 | CCCc1cc(=O)[nH]c(=S)[nH]1 | inactive | 
17 | Oc1ccc(OCc2ccccc2)cc1 | inactive | 
18 | Cc1cccc(C)c1OCC(=O)N[C@@H](Cc1ccccc1)[C@@H](O)C[C@H](Cc1ccccc1)NC(=O)[C@H](C(C)C)N1CCCNC1=O | inactive | 
